Columns and labels:
Experiment in all cases: DAPPL (digital affinity profiling via proximity ligation, sequencing); 10 mM Tris-HCl pH 7.5, 50 mM NaCl, 1 mM DTT, 4% glycerol, room temperature, 30 min; GST-TFs on glutathione beads, 16-mer random dsDNA library, 0.1% formaldehyde crosslink after washing; high values mean tight binding
FEV = biological target: T1, FEV (Homo sapiens, UniProt Q99581 1-238); details: protein: recombinant; tags: N-terminal GST; dsDNA, one strand shown
T1 sequence: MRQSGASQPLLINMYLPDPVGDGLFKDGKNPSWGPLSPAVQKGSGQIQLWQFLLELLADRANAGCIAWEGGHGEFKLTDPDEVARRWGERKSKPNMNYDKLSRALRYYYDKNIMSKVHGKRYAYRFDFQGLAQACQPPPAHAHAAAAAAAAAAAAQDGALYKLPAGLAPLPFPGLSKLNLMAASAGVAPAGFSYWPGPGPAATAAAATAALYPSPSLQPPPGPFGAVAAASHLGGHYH
How it was run: (§1)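 The binding signal reported is, for every hexamer, its read frequency for a factor over its read frequency for the tag-only sample. Reads came from pools of yeast-expressed, GST-fused human transcription factors on glutathione beads, barcoded with DNA and mixed with that sample, which were incubated with 200 nmole of a random double-stranded 16-mer DNA library in Tris/NaCl/DTT/glycerol buffer at room temperature for 30 min. After washing, the pools were crosslinked with 0.1% formaldehyde, proximity-ligated with BsaI/T4 ligase for 1 h at 37 °C, PCR-amplified and sequenced on an Illumina NextSeq500.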

ETV5 = ETV5 (Homo sapiens, UniProt P41161 1-510); details: protein: recombinant; tags: N-terminal GST; dsDNA, one strand shown
How it was run: as §1

HSF1 = HSF1 (Homo sapiens, UniProt Q00613 1-529); details: protein: recombinant; tags: N-terminal GST; chain copies: 3; dsDNA, one strand shown
How it was run: as §1

SPIC = biological target: T2, SPIC (Homo sapiens, UniProt Q8N5J4 1-248); details: protein: recombinant; tags: N-terminal GST; dsDNA, one strand shown
T2 sequence: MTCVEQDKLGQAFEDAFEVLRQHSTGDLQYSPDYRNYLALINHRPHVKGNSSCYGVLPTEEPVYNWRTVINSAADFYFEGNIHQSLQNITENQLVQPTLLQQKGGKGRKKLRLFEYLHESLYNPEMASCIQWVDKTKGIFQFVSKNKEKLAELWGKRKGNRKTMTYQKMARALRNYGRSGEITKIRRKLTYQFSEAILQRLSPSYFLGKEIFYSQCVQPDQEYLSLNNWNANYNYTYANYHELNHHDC
How it was run: as §1

ELF4 = ELF4 (Homo sapiens, UniProt Q99607 1-663); details: protein: recombinant; tags: N-terminal GST; dsDNA, one strand shown
How it was run: as §1

ELK4 = biological target: T3, ELK4 (Homo sapiens, UniProt P28324-2 1-405); details: protein: recombinant; tags: N-terminal GST; dsDNA, one strand shown
T3 sequence: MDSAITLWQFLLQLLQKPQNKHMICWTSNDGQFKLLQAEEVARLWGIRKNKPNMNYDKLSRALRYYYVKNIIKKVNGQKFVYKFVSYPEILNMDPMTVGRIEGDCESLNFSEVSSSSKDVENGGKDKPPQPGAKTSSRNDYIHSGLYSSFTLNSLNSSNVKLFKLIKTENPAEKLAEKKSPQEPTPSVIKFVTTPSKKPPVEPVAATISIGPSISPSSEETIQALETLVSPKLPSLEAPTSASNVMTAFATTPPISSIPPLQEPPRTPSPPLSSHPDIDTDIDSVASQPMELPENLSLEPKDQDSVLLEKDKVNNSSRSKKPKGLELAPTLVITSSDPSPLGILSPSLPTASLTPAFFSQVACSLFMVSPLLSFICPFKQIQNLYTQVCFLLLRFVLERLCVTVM
How it was run: as §1

ETV2 = biological target: T4, ETV2 (Homo sapiens, UniProt O00321 1-342); details: protein: recombinant; tags: N-terminal GST; dsDNA, one strand shown
T4 sequence: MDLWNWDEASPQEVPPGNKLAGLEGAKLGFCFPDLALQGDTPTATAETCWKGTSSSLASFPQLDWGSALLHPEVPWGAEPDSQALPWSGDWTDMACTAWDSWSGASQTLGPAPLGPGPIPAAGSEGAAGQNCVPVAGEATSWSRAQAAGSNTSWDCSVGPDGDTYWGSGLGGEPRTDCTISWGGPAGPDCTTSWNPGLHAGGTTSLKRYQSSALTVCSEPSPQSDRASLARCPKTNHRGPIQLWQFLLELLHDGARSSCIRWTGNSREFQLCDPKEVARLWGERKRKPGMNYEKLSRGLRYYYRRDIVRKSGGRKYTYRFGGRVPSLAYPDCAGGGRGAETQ
How it was run: as §1

ELF3 = biological target: T5, ELF3 (Homo sapiens, UniProt P78545 1-371); details: protein: recombinant; tags: N-terminal GST; dsDNA, one strand shown
T5 sequence: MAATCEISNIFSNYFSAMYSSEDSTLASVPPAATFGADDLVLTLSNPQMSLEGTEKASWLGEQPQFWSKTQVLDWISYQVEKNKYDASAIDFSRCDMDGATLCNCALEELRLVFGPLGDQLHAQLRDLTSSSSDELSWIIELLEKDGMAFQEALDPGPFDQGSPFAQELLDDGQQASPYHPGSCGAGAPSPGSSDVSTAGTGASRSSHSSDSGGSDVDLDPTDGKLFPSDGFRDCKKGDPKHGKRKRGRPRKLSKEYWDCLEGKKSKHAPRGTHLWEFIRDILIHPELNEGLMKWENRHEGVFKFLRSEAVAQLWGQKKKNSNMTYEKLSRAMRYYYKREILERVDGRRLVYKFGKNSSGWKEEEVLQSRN
How it was run: as §1

CRX = CRX (Homo sapiens, UniProt O43186 1-299); details: protein: recombinant; tags: N-terminal GST; dsDNA, one strand shown
How it was run: as §1

ETV1 = ETV1 (Homo sapiens, UniProt P50549 1-477); details: protein: recombinant; tags: N-terminal GST; dsDNA, one strand shown
How it was run: as §1

ERF = biological target: T6, ERF (Homo sapiens, UniProt P50548 1-548); details: protein: recombinant; tags: N-terminal GST; dsDNA, one strand shown
T6 sequence: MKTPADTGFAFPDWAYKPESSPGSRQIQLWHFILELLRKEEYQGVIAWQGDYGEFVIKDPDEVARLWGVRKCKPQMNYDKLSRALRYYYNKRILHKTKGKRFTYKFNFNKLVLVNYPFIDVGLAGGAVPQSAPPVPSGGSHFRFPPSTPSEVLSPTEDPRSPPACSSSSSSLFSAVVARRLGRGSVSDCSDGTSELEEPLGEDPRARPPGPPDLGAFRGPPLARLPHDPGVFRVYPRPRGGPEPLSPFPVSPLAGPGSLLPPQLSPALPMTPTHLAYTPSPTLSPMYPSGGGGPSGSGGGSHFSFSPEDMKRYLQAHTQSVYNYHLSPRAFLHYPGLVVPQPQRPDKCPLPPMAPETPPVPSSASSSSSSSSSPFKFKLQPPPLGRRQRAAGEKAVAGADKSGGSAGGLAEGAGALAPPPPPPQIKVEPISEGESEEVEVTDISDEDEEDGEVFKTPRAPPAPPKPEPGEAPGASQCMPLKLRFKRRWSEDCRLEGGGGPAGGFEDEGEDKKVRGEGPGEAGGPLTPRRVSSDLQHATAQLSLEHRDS
How it was run: as §1

ETV3L = biological target: T7, ETV3L (Homo sapiens, UniProt Q6ZN32 1-361); details: protein: recombinant; tags: N-terminal GST; dsDNA, one strand shown
T7 sequence: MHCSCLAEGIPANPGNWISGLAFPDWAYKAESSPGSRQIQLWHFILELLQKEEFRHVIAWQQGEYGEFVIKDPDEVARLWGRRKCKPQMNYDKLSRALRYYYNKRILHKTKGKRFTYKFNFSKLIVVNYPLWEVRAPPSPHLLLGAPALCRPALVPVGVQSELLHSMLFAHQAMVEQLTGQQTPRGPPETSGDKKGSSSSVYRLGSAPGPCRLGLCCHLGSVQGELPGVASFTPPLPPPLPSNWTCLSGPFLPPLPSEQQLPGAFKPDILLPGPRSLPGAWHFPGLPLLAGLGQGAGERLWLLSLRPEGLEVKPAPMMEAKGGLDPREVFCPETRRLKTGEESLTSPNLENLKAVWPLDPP
How it was run: as §1

ETS2 = biological target: T8, ETS2 (Homo sapiens, UniProt P15036 1-469); details: protein: recombinant; tags: N-terminal GST; dsDNA, one strand shown
T8 sequence: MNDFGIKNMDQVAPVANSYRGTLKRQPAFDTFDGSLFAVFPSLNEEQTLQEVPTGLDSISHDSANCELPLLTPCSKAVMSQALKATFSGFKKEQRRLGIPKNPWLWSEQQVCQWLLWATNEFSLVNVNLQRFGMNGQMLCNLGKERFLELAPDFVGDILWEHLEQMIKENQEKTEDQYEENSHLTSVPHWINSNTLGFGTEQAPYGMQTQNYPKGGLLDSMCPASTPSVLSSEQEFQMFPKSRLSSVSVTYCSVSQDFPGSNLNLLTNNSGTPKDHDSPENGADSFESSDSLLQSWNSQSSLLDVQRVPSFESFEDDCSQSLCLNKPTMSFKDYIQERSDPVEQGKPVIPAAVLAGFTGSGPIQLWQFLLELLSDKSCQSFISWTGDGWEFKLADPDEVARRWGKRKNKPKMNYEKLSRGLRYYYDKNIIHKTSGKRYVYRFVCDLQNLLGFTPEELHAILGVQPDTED
How it was run: as §1

SPDEF = biological target: T9, SPDEF (Homo sapiens, UniProt O95238 1-335); details: protein: recombinant; tags: N-terminal GST; dsDNA, one strand shown
T9 sequence: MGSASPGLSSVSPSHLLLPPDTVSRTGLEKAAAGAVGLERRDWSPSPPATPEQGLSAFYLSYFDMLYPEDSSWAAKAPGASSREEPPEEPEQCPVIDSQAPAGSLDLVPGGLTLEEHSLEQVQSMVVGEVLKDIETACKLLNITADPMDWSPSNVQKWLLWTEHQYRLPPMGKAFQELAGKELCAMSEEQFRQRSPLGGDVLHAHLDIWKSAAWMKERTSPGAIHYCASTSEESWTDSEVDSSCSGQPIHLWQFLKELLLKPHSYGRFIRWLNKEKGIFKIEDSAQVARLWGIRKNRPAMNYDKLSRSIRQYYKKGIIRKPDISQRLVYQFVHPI
How it was run: as §1

ETV7 = biological target: T10, ETV7 (Homo sapiens, UniProt Q9Y603 1-341); details: protein: recombinant; tags: N-terminal GST; dsDNA, one strand shown
T10 sequence: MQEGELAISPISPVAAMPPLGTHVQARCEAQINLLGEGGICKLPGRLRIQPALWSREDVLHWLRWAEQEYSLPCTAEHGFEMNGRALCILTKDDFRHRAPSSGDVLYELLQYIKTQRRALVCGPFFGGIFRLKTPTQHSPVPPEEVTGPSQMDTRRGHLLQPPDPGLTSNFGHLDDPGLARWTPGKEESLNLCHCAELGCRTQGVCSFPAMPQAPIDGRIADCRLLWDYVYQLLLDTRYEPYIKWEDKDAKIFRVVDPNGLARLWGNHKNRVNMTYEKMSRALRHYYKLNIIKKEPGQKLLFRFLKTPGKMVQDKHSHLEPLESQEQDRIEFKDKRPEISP
How it was run: as §1

ELF5 = biological target: T11, ELF5 (Homo sapiens, UniProt Q9UKW6-2 1-255); details: protein: recombinant; tags: N-terminal GST; dsDNA, one strand shown
T11 sequence: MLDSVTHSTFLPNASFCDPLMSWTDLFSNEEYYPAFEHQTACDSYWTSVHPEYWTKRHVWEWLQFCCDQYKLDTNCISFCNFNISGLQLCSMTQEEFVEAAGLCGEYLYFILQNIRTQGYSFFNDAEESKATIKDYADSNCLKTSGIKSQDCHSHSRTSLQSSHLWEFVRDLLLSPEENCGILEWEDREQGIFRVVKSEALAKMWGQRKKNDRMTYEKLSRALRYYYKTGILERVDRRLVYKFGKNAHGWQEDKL
How it was run: as §1

ETV3 = biological target: T12, ETV3 (Homo sapiens, UniProt P41162-2 1-143); details: protein: recombinant; tags: N-terminal GST; dsDNA, one strand shown
T12 sequence: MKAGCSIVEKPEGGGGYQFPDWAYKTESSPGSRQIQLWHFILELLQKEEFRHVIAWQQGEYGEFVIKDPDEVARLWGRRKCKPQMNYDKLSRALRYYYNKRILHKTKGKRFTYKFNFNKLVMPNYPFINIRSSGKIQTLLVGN
How it was run: as §1

ETV6 = ETV6 (Homo sapiens, UniProt P41212 1-452); details: protein: recombinant; tags: N-terminal GST; dsDNA, one strand shown
How it was run: as §1

Chain of ETV1 (P50549 whole entry): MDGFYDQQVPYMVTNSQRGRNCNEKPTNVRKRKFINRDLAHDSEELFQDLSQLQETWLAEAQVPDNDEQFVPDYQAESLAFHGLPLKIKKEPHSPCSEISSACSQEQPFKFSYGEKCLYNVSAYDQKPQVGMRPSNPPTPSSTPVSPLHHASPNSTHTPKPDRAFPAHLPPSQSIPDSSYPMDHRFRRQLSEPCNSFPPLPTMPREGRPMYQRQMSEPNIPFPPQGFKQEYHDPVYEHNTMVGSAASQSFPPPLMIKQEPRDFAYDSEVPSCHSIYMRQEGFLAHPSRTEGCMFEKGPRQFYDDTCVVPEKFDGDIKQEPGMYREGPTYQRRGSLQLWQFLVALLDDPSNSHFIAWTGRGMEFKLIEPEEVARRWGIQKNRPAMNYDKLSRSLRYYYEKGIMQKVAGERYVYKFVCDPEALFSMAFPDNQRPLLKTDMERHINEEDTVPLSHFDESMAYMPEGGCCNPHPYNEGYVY
Chain of ETV6 (P41212 whole entry): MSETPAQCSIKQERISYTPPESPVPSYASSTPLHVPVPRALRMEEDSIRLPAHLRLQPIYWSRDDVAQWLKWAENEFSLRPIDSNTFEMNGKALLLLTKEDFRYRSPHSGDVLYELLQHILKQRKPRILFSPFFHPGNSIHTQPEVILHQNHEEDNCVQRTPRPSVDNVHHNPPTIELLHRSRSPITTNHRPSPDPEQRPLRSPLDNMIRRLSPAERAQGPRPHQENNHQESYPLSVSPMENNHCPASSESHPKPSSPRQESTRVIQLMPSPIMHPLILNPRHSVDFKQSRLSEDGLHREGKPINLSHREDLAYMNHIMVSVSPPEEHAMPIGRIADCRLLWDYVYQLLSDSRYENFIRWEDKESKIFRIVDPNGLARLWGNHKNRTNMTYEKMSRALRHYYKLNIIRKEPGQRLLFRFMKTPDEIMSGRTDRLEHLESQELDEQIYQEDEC
Chain of CRX (O43186 whole entry): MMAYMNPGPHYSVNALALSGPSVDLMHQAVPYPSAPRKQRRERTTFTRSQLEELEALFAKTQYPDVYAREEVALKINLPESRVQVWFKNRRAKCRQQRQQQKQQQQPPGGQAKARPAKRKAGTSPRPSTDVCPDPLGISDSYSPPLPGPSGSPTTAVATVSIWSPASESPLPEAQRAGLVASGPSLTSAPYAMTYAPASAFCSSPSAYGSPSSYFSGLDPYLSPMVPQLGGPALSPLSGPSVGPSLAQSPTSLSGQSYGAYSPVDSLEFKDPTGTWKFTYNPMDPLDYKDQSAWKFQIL
Chain of ETV5 (P41161 whole entry): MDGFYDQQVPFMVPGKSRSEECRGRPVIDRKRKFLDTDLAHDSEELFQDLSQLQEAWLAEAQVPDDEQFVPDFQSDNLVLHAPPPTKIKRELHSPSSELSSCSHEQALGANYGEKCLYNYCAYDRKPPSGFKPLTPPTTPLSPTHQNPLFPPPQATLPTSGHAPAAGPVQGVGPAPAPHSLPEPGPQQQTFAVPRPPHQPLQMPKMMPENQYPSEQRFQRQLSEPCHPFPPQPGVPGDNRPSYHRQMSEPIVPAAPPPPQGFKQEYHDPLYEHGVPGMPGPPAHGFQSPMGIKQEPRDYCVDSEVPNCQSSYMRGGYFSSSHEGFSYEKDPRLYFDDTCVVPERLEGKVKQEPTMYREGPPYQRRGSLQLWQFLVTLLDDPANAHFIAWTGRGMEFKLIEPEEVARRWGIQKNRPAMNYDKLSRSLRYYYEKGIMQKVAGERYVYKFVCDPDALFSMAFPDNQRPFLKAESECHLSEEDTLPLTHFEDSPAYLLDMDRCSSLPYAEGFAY
Chain of ELF4 (Q99607 whole entry): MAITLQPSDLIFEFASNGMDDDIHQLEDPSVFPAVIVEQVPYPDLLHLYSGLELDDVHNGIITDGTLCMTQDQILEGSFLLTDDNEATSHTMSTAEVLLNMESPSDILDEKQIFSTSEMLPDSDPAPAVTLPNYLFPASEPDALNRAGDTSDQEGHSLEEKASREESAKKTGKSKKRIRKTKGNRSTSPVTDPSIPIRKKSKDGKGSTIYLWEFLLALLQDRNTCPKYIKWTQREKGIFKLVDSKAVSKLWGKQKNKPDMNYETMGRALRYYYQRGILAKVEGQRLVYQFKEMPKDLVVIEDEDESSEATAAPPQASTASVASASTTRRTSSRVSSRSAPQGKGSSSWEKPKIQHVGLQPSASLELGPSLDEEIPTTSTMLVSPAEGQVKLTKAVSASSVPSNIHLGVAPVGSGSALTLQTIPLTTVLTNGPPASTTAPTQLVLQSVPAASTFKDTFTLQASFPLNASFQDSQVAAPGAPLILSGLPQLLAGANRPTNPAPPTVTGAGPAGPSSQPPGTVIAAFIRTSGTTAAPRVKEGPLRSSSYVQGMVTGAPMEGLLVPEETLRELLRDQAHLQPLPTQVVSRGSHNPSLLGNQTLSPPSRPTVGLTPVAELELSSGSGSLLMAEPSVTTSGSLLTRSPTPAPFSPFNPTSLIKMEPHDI
Chain of HSF1 (Q00613 whole entry): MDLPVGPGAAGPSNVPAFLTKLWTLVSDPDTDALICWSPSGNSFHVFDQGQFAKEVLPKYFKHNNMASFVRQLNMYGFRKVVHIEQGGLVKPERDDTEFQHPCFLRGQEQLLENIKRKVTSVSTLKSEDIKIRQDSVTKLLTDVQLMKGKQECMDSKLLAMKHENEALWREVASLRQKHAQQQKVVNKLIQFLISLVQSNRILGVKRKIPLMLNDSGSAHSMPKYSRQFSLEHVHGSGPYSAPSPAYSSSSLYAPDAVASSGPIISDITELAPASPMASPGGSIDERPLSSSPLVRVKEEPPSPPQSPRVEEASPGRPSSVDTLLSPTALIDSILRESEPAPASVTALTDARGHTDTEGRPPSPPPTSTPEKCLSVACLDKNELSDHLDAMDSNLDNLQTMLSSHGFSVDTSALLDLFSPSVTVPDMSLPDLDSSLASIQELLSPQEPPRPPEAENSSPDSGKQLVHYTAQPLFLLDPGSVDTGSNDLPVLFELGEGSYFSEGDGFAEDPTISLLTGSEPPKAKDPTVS

TAGCCT
binding signal (FEV): 1.26 fold enrichment (6-mer frequency, TF over GST control) | binding signal (ETV5): 1.22 fold enrichment (6-mer frequency, TF over GST control) | binding signal (HSF1): 1.43 fold enrichment (6-mer frequency, TF over GST control) | binding signal (SPIC): 1.17 fold enrichment (6-mer frequency, TF over GST control) | binding signal (ELF4): 1.24 fold enrichment (6-mer frequency, TF over GST control) | binding signal (ELK4): 1.18 fold enrichment (6-mer frequency, TF over GST control) | binding signal (ETV2): 1.22 fold enrichment (6-mer frequency, TF over GST control) | binding signal (ELF3): 1.27 fold enrichment (6-mer frequency, TF over GST control) | binding signal (CRX): 1.53 fold enrichment (6-mer frequency, TF over GST control) | binding signal (ETV1): 1.26 fold enrichment (6-mer frequency, TF over GST control) | binding signal (ERF): 1.28 fold enrichment (6-mer frequency, TF over GST control) | binding signal (ETV3L): 1.31 fold enrichment (6-mer frequency, TF over GST control) | binding signal (ETS2): 1.25 fold enrichment (6-mer frequency, TF over GST control) | binding signal (SPDEF): 1.07 fold enrichment (6-mer frequency, TF over GST control) | binding signal (ETV7): 1.2 fold enrichment (6-mer frequency, TF over GST control) | binding signal (ELF5): 1.17 fold enrichment (6-mer frequency, TF over GST control) | binding signal (ETV3): 1.32 fold enrichment (6-mer frequency, TF over GST control) | binding signal (ETV6): 1.04 fold enrichment (6-mer frequency, TF over GST control)
